# Test results taken from PubChem BioAssay AID1159580 (chemical genetic matrix, 2015).
# About 2,000 (36%) of roughly 5,500 compounds were called active. About 18% were inconclusive and are not listed. The list shows a part of the results. Unmarked numbers belong to inactive results. Rule as the data show it: active = normalized growth mostly below about 0.91 (no sharp cut-off); inconclusive = no clear call, values can overlap the other calls; inactive = mostly above about 0.92.
# Assay: chemical genetic growth profiling, strain panel (AID 1159580);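 also: tested at 20 µM; growth read once vehicle control cultures reached saturation at 30 °C; 1 = growth at the plate median or of vehicle wells; lower values mean less growth of the strain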
# Conditions: growth OD
# [1] = S. cerevisiae deletion strains, locus YAL013W, strain DEP1, active compounds read low
# [2] = S. cerevisiae deletion strains, locus YDR150W, strain NUM1, active compounds read low
# [3] = S. cerevisiae deletion strains, locus YGR229C, strain SMI1, active compounds read low
# [4] = S. cerevisiae deletion strains, locus YNL153C, strain GIM3, active compounds read low
# [5] = S. cerevisiae deletion strains, locus YNL322C, strain KRE1, active compounds read low
# [6] = S. cerevisiae deletion strains, locus YPL241C, strain CIN2, active compounds read low
# [7] = S. cerevisiae deletion strains, locus YBR229C, strain ROT2, active compounds read low
# [8] = S. cerevisiae deletion strains, locus YDL101C, strain DUN1, active compounds read low
# [9] = S. cerevisiae deletion strains, locus YDL134C, strain PPH21, active compounds read low
# [10] = S. cerevisiae deletion strains, locus YEL061C, strain CIN8, active compounds read low
# [11] = S. cerevisiae deletion strains, locus YGR078C, strain PAC10, active compounds read low
# [12] = S. cerevisiae deletion strains, locus YHR030C, strain SLT2, active compounds read low
# [13] = S. cerevisiae deletion strains, locus YHR087W, strain rtc3, active compounds read low
# [14] = S. cerevisiae deletion strains, locus YJL187C, strain SWE1, active compounds read low
# [15] = S. cerevisiae deletion strains, locus YJR043C, strain POL32, active compounds read low
# [16] = S. cerevisiae deletion strains, locus YJR075W, strain HOC1, active compounds read low
# [17] = S. cerevisiae deletion strains, locus YKL190W, strain CNB1, active compounds read low
# [18] = S. cerevisiae deletion strains, locus YLR039C, strain RIC1, active compounds read low
# [19] = S. cerevisiae deletion strains, locus YLR058C, strain SHM2 (second series), active compounds read low
# [20] = S. cerevisiae deletion strains, locus YLR085C, strain ARP6, active compounds read low
# [21] = S. cerevisiae deletion strains, locus YLR262C, strain YPT6, active compounds read low
# [22] = S. cerevisiae deletion strains, locus YML094W, strain GIM5, active compounds read low
# [23] = S. cerevisiae deletion strains, locus YMR219W, strain ESC1, active compounds read low
# [24] = S. cerevisiae deletion strains, locus YNL298W, strain CLA4 (second series), active compounds read low
# [25] = S. cerevisiae deletion strains, locus YNR030W, strain Alg12, active compounds read low
# [26] = S. cerevisiae deletion strains, locus YPL055C, strain LGE1, active compounds read low
# [27] = S. cerevisiae deletion strains, locus YPR135W, strain CTF4, active compounds read low
compound,measurement,setting,value
CN=c1nc(-c2ccccc2)n(-c2ccccc2)s1,normalized growth,[1],0.969
same,normalized growth,"S. cerevisiae deletion strains, locus YAL040C, strain CLN3, active compounds read low",0.983
same,normalized growth,"S. cerevisiae deletion strains, locus YCL061C, strain MRC1 (second series), active compounds read low",0.984
same,normalized growth,[2],0.973
same,normalized growth,"S. cerevisiae deletion strains, locus YDR363W, strain ESC2, active compounds read low",0.983
same,normalized growth,"S. cerevisiae deletion strains, locus YER002W, strain NOP16, active compounds read low",0.982
same,normalized growth,[3],0.905
same,normalized growth,"S. cerevisiae deletion strains, locus YMR307W, strain GAS1, active compounds read low",0.947
same,normalized growth,[4],0.905
same,normalized growth,"S. cerevisiae deletion strains, locus YNL175C, strain NOP13, active compounds read low",0.978
same,normalized growth,"S. cerevisiae deletion strains, locus YNL197C, strain WHI3, active compounds read low",0.99
same,normalized growth,"S. cerevisiae deletion strains, locus YNL224C, strain SQS1, active compounds read low",0.987
same,normalized growth,[5],0.978
same,normalized growth,"S. cerevisiae deletion strains, locus YOR083W, strain WHI5 (second series), active compounds read low",0.961
same,normalized growth,[6],0.982
CCOC(=O)c1sc(-c2ccc(C)cc2)nc1O,normalized growth,[1],0.182 (active)
same,normalized growth,[7],0.136 (active)
same,normalized growth,[8],0.267 (active)
same,normalized growth,[9],0.716 (active)
same,normalized growth,[2],0.195 (active)
same,normalized growth,[10],0.583 (active)
same,normalized growth,[11],0.122 (active)
same,normalized growth,[12],0.0748 (active)
same,normalized growth,[13],0.135 (active)
same,normalized growth,[14],0.107 (active)
same,normalized growth,[15],0.337 (active)
same,normalized growth,[16],0.174 (active)
same,normalized growth,[17],0.46 (active)
same,normalized growth,[18],0.409 (active)
same,normalized growth,[19],0.129 (active)
same,normalized growth,[20],0.228 (active)
same,normalized growth,[21],0.464 (active)
same,normalized growth,[22],0.345 (active)
same,normalized growth,[23],0.218 (active)
same,normalized growth,[4],0.301 (active)
same,normalized growth,[24],0.118 (active)
same,normalized growth,[5],0.313 (active)
same,normalized growth,[25],0.438 (active)
same,normalized growth,[26],0.659 (active)
same,normalized growth,[6],0.463 (active)
same,normalized growth,[27],0.368 (active)
same,normalized growth,"S. cerevisiae strains, strain wild type, active compounds read low",0.518 (active)
CCOC(=O)c1nc(-c2ccccc2)sc1C(=O)OCC,normalized growth,[1],1
same,normalized growth,[7],0.955
same,normalized growth,[8],0.999
same,normalized growth,[9],0.947
same,normalized growth,[2],1
same,normalized growth,[10],0.958
same,normalized growth,[11],0.973
same,normalized growth,[3],0.958
same,normalized growth,[12],0.735
same,normalized growth,[13],0.958
same,normalized growth,[14],0.947
same,normalized growth,[15],0.973
same,normalized growth,[16],0.907
same,normalized growth,[17],0.961
same,normalized growth,[18],0.716 (active)
same,normalized growth,[19],0.968
same,normalized growth,[20],0.833
same,normalized growth,[21],0.814 (active)
same,normalized growth,[22],0.921
same,normalized growth,[23],0.963
same,normalized growth,"S. cerevisiae deletion strains, locus YMR263W, strain SAP30, active compounds read low",0.977
same,normalized growth,[4],0.995
same,normalized growth,[24],0.766 (active)
same,normalized growth,[5],0.981
same,normalized growth,[25],0.912
same,normalized growth,"S. cerevisiae deletion strains, locus YOL006C, strain TOP1, active compounds read low",0.718 (active)
same,normalized growth,[26],0.979
same,normalized growth,[6],0.921
same,normalized growth,[27],0.741
